# In PubChem BioAssay (NCI):
# This is part of a sample that, as a whole, favours compounds with a hit. Of some 83,000 tested, about 20% had one in any assay.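 Step 1: grow cells in 96-well plates. Step 2: add test compound at a single concentration. Step 3: incubate 48 h. Step 4: record percent growth.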 Activity calls are given as the source filed them. Rule for the calls: active = growth percent below 10; inactive = the rest.
# System: SNB-19 CNS
# Test: NCI-60 one-dose screen, 48 h (100 = growth as untreated, 0 = no growth, -100 = all killed)
# Conditions: 10 µM unless noted
row,SMILES,growth
1,CSc1nnc(-c2cc3c([nH]c4ccccc43)c(-c3cccc(O)c3)n2)n1-c1ccccc1,38.6% (inactive)
2,Nc1cc(C(=O)NC[C@H]2CN(c3ccc(N4CCC(C(=O)O)CC4)cc3)C(=O)O2)ccc1Cl,98.7% (inactive)
3,CC(C)(Sc1cc(C(C)(C)C)c(OC(=O)CCCC(=O)O)c(C(C)(C)C)c1)Sc1cc(C(C)(C)C)c(OC(=O)CCCC(=O)O)c(C(C)(C)C)c1,29.6% (inactive)
4,C=CCn1c(SCC(=O)Nc2ccc(C(=O)/C=C/c3ccc(Cl)cc3)cc2)nnc1-c1ccc(Br)cc1,77.8% (inactive)
5,CCOC(=O)c1nn(-c2ccc(S(N)(=O)=O)cc2)c2nc(C)cc(=O)n12,98.8% (inactive)
6,CN(C)CCNC(=O)c1cc2c3cc(Cl)ccc3[nH]c2c2ncccc12,40% (inactive)
7,COc1ccccc1NC(=O)N=Nc1c(O)[nH]c2ccccc12,89.7% (inactive)
8,CC(=O)N1N=C(c2ccc(C(F)(F)F)c(F)c2)CC1c1[nH]c(C)c(C(=O)NCC(F)(F)F)c1C (stereo not given),47.9% (inactive)
9,O=C(/C=C(/C=C/c1ccc2[nH]ccc2c1)OB(F)F)/C=C/c1ccc2[nH]ccc2c1,12.9% (inactive)
10,CCOC(=O)c1cc2c(n1Cc1cc(OC)c(OC)c(OC)c1)-c1nc(N)sc1CCC2,61.3% (inactive)
11,N#Cc1ccc(O)c(C2=NCC(c3ccccc3)O2)c1 (stereo not given),46% (inactive)
12,CC(=O)c1c(C)nc(SCC(=O)Nc2cccc(O)c2)n1-c1ccc(Cl)cc1,92% (inactive)
13,O=C(Nc1cccc2ccccc12)NC1CC1,107% (inactive)
14,CCOC(=O)c1c2c(n3cccc(F)c13)C(=O)c1ncccc1C2=O,11.3% (inactive)
15,O=c1c2ccccc2n2cnc3ccc(Cl)c1c32,83.8% (inactive)
16,CC(C)c1ccc(-n2c(=S)[nH]c3sc4cc(O)ccc4c3c2=O)cc1,90.4% (inactive)
17,N#Cc1c(-c2ccccc2)cc(-c2ccccc2)n(CCCC(=O)Nc2ccccc2N)c1=O,62.2% (inactive)
18,COc1cc2c(cc1OCCCN1CCN(CCCOc3cc4c(cc3OC)C(=O)N3CCC[C@H]3C=N4)CC1)C=CC(C)(C)O2,-94.6% (active)
19,CCC(C(=O)[C@@H](C)[C@@H](O)[C@H](C)[C@@H]1O[C@@H]([C@@H](CC)C(=O)ONC(=O)c2ccccc2)CC[C@@H]1C)[C@H]1O[C@]2(C=CC(=O)[C@]3(CC[C@@](C)([C@H]4CC[C@](O)(CC)[C@H](C)O4)O3)O2)[C@H](C)C[C@@H]1C (stereo not given in full),21.1% (inactive)
20,CN1C(=O)/C(=C\c2nc([P+](c3ccccc3)(c3ccccc3)c3ccccc3)c(N3CCOCC3)o2)SC1=S,12.5% (inactive)

row,SMILES,growth
1,COc1ccc(/C=C/C(=O)c2cccc(OCCCCOc3cccc(C(=O)/C=C/c4ccc(OC)c(OC)c4)c3)c2)cc1OC,81.6% (inactive)
2,O=S(=O)(Nc1cc(Cl)ccc1Cl)c1ccc(-c2cnc(C3CC3)o2)cc1,31.7% (inactive)
3,C=C1C(=O)O[C@H]2[C@H]1CC/C(COC(=O)c1cc3ccccc3s1)=C\CC[C@@]1(C)O[C@@H]21,-9.05% (active)
4,N=C(N)c1ccc(-c2ccc(-c3ccccc3)o2)cc1,-16.9% (active)
5,c1cnc2c(-c3nc4ccc5[nH]ncc5c4c4c3CCCC4)c[nH]c2c1,29.8% (inactive)
6,Cc1nc2sc(C(=O)Nc3cccc(Br)c3)c(N)c2cc1C(O)c1ccccc1 (stereo not given),33.8% (inactive)
7,Cn1ccnc1C(=O)/C=C/c1ccc(CC(=O)Nc2cc(C(F)(F)F)cc(C(F)(F)F)c2)cc1,67.1% (inactive)
8,C=C1C(=O)O[C@H]2[C@H]1CC/C(Cn1cc(-c3ccccc3)nn1)=C\CC[C@@]1(C)O[C@@H]21,68.1% (inactive)
9,Oc1c(I)cc(I)cc1CNCc1ccccn1,30.5% (inactive)
10,CCOC(=O)c1cc2c(n1C)-c1nc(NC(C)=O)sc1CCC2,83.6% (inactive)
11,COc1c(C(=O)Nc2ccc(C)c(Br)c2)ccc2ccccc12,95.3% (inactive)
12,O=C(Nc1ccc(Oc2cccc(F)c2)c(Cl)c1)c1cccnc1,42.6% (inactive)
13,COC12C=C/C(=C(/C(=O)OCc3ccncn3)C(=O)CCCCCCCCC3(OC)C=C/C(=C(/C(=O)OCc4ccncn4)C(=O)CCCCCCCC1)O3)O2,7.75% (active)
14,COC1=CC(c2ccc[nH]2)=N/C1=C\c1[nH]c(C)c(C(=O)OC(C)C)c1C,21.1% (inactive)
15,O=C(Nc1cccc(Cl)c1)Nc1cccc(Cn2c(=O)[nH]c3ccc(Oc4ncccn4)cc3c2=O)c1,55.6% (inactive)
16,Cc1ccc(C)n1-c1ccccc1-n1c(C)ccc1C,108% (inactive)
17,COc1ccc(/C=C/C(=O)c2ccc(Nc3ccnc4cc(Cl)ccc34)cc2)cc1,87.1% (inactive)
18,CCN(CC)c1ccc(\C=N/N=C(N)/C(N)=N\N=C/c2ccc(N(CC)CC)cc2)cc1,113% (inactive)
19,O=[N+]([O-])c1cccc(-c2nc3cc4nc5ccccc5[nH]c4cc3n2)c1,102% (inactive)
20,COc1ccc(/C=C(\C#N)n2nnc3cc(Cl)ccc32)cc1,9.63% (active)
